Test systems include SR leukemia; OVCAR-8 ovarian; OVCAR-5 ovarian; SK-OV-3 ovarian; IGROV1 ovarian; OVCAR-3 ovarian; HS 578T breast; NCI/ADR-RES ovarian; T-47D breast; BT-549 breast; MDA-MB-435 melanoma; SW-620 colon; MCF7 breast; HCT-116 colon; KM12 colon; RPMI-8226 leukemia; OVCAR-4 ovarian; HCC-2998 colon.
Holding throughout (test): NCI-60 one-dose screen, 48 h (100 = growth as untreated, 0 = no growth, -100 = all killed)
Common to all, as to conditions: 10 µM unless noted

The structures appear in SMILES notation. Compounds without any hit were thinned out: in the full panel of roughly 83,000, 20% have a hit.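 Percent growth is the endpoint: 0 to 100 indicates growth inhibition (40 means 60% inhibition), 0 means no net growth, and negative values indicate cell death.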 Unmarked numbers belong to inactive results. Calls of active or inactive are those of the source. Rule for the calls: active = growth percent below 10; inactive = the rest.

Regarding `N#C/C(=C\c1ccc(-c2ccc(F)cc2)o1)c1nc(-c2ccco2)cs1`, the growth in the experiment on SR leukemia is 86.3%; in the experiment with OVCAR-8 ovarian it was 102%; in the experiment on OVCAR-5 ovarian, 65.1%; in the experiment with SK-OV-3 ovarian it was 103%; with IGROV1 ovarian, 60%; with OVCAR-3 ovarian, 105%. Further, the growth is 109% in the experiment with HS 578T breast; 107% with NCI/ADR-RES ovarian; -26.3% (active) in the experiment on T-47D breast; 106% in the experiment on BT-549 breast; 102% with MDA-MB-435 melanoma; 96.5% in the experiment with SW-620 colon. For the same compound, the growth is 11.7% in the experiment with MCF7 breast, 101% in the experiment on HCT-116 colon and 60.6% in the experiment on KM12 colon.
On to `N=C(N)c1ccc(S(N)(=O)=O)cc1`, for which the growth in the experiment with RPMI-8226 leukemia was 128%; with OVCAR-8 ovarian, 100%; with OVCAR-5 ovarian it was 88.2%; with OVCAR-4 ovarian, 102%; in the experiment with SK-OV-3 ovarian, 115%; with IGROV1 ovarian, 110%. The growth in the experiment with OVCAR-3 ovarian was 113%; in the experiment with NCI/ADR-RES ovarian, 97.5%; in the experiment with T-47D breast it was 101%; in the experiment on BT-549 breast, 94.2%; in the experiment with MDA-MB-435 melanoma it was 98.5%; in the experiment on SW-620 colon it was 105%. Further, the growth was 99.4% in the experiment with MCF7 breast, 93.9% in the experiment on HCT-116 colon, 93.9% with HCC-2998 colon and 106% with KM12 colon.
Regarding `Cc1ccc(NC2CC(=O)N(c3c(C)cc(C)cc3C)C2=O)c(C)c1` (stereo not given), the growth is 95.3% with SR leukemia; 107% in the experiment on OVCAR-8 ovarian; 104% with OVCAR-5 ovarian; 98.6% with OVCAR-4 ovarian; 121% with SK-OV-3 ovarian; 93.9% in the experiment with IGROV1 ovarian. The growth was 115% in the experiment on OVCAR-3 ovarian; 104% in the experiment on HS 578T breast; 106% in the experiment with NCI/ADR-RES ovarian; 99.4% in the experiment on T-47D breast; 113% with BT-549 breast; 103% with MDA-MB-435 melanoma. Moreover, the growth in the experiment with SW-620 colon is 101%; in the experiment on MCF7 breast, 92.9%; with HCT-116 colon, 105%; in the experiment with HCC-2998 colon, 112%; in the experiment on KM12 colon, 102%.
`O=c1[nH]ncc(Br)c1Br`: the growth is 23.9% with RPMI-8226 leukemia; 7.24% (active) in the experiment on OVCAR-8 ovarian; 115% in the experiment on OVCAR-5 ovarian; 51.2% in the experiment with IGROV1 ovarian; -100% (active) in the experiment on OVCAR-3 ovarian; 38.1% with NCI/ADR-RES ovarian. The growth was 46.3% with T-47D breast; 83.2% with BT-549 breast; 64.3% in the experiment on MDA-MB-435 melanoma; -80.3% (active) with SW-620 colon; 23% in the experiment on MCF7 breast; 15.2% in the experiment with HCT-116 colon. Also, in the experiment on KM12 colon, the growth is 45.8%.
Turning to `OCC(CO)(CCl)CCl`, the growth in the experiment with SR leukemia was 95.6%; in the experiment on OVCAR-8 ovarian, 101%; in the experiment on OVCAR-5 ovarian, 98.1%; in the experiment with OVCAR-4 ovarian, 109%; in the experiment on SK-OV-3 ovarian, 88.5%; with IGROV1 ovarian it was 109%. Also, the growth is 105% with OVCAR-3 ovarian; 105% in the experiment with HS 578T breast; 99% in the experiment on NCI/ADR-RES ovarian; 94.2% in the experiment with T-47D breast; 95.6% in the experiment on BT-549 breast; 105% in the experiment on MDA-MB-435 melanoma. Moreover, the growth was 101% with SW-620 colon; 94.2% in the experiment with MCF7 breast; 78.6% with HCT-116 colon; 101% in the experiment on HCC-2998 colon; 99.9% with KM12 colon.
Consider `NNC(=O)c1nc2ccccc2[nH]1`, for which the growth in the experiment with SR leukemia was 96.4%; in the experiment on OVCAR-8 ovarian it was 97.1%; in the experiment on OVCAR-5 ovarian, 97.9%; in the experiment with OVCAR-4 ovarian, 118%; in the experiment with SK-OV-3 ovarian, 83.3%; in the experiment on IGROV1 ovarian it was 106%. The growth in the experiment with OVCAR-3 ovarian is 108%; in the experiment on HS 578T breast it was 109%; with NCI/ADR-RES ovarian, 112%; in the experiment on T-47D breast, 89.8%; in the experiment with BT-549 breast, 95.4%; in the experiment with MDA-MB-435 melanoma it was 109%. Besides, the growth in the experiment on SW-620 colon is 105%; with MCF7 breast, 104%; with HCT-116 colon, 91.3%; in the experiment on HCC-2998 colon, 104%; with KM12 colon, 102%.
Consider `c1ccc2c(-c3nc(-c4c[nH]c5ncccc45)cs3)c[nH]c2c1`, for which the growth with RPMI-8226 leukemia was 76.7%; in the experiment on OVCAR-8 ovarian, 98.4%; in the experiment on OVCAR-5 ovarian, 119%; in the experiment with SK-OV-3 ovarian it was 88.6%; in the experiment with IGROV1 ovarian it was 59.3%; in the experiment with OVCAR-3 ovarian it was 102%. Also, the growth in the experiment with HS 578T breast was 110%; with NCI/ADR-RES ovarian, 107%; in the experiment with T-47D breast, 93.8%; in the experiment with BT-549 breast, 97%; in the experiment with MDA-MB-435 melanoma, 84.8%; with SW-620 colon, 103%. Besides, the growth with MCF7 breast is 83%; with HCT-116 colon, 95%; in the experiment with HCC-2998 colon, 102%; in the experiment on KM12 colon, 90.6%.
Consider `Cn1cc(-c2nc(-c3c[nH]c4ncccc34)cs2)c2cc(Cl)ccc21`, for which the growth is 34.2% with RPMI-8226 leukemia; 63.2% in the experiment on OVCAR-8 ovarian; 60.3% with OVCAR-5 ovarian; 71.7% in the experiment on SK-OV-3 ovarian; 46.3% in the experiment with IGROV1 ovarian; 69.9% in the experiment with OVCAR-3 ovarian. Further, the growth with HS 578T breast is 61.6%; with NCI/ADR-RES ovarian, 44.7%; in the experiment on T-47D breast it was 38.9%; with BT-549 breast, 70.6%; in the experiment on MDA-MB-435 melanoma it was 51.9%; in the experiment with SW-620 colon it was 73.3%. Moreover, the growth with MCF7 breast is 17%; in the experiment with HCT-116 colon, 32.2%; in the experiment with HCC-2998 colon it was 80.6%; in the experiment with KM12 colon it was 9.88% (active).
With `O=C1C(Cl)=C(Nc2ccc(S(=O)(=O)c3ccc(NC4=C(Cl)C(=O)c5ccccc5C4=O)cc3)cc2)C(=O)c2ccccc21`, the growth in the experiment with RPMI-8226 leukemia is 5.2% (active); with OVCAR-8 ovarian it was -61.8% (active); with OVCAR-5 ovarian it was 100%; in the experiment with OVCAR-4 ovarian, -84.9% (active); in the experiment on SK-OV-3 ovarian, 78.9%; with IGROV1 ovarian it was -18.5% (active). Moreover, the growth is -98.4% (active) in the experiment with OVCAR-3 ovarian; 43.6% in the experiment with NCI/ADR-RES ovarian; -39.6% (active) with T-47D breast; 31.4% in the experiment on BT-549 breast; 10.5% in the experiment with MDA-MB-435 melanoma; 0.736% (active) in the experiment on SW-620 colon. Besides, the growth was -55.1% (active) in the experiment with MCF7 breast, -85.7% (active) with HCT-116 colon, 47.1% in the experiment on HCC-2998 colon and 5.09% (active) in the experiment on KM12 colon.
Consider `OCC1OC(n2cnc3c(Cl)ncnc32)CC1O` (stereo not given), for which the growth in the experiment with RPMI-8226 leukemia was 98.3%; with OVCAR-8 ovarian, 104%; in the experiment with OVCAR-5 ovarian it was 101%; in the experiment with OVCAR-4 ovarian, 120%; in the experiment with SK-OV-3 ovarian, 104%; in the experiment on IGROV1 ovarian, 98.9%. For the same compound, the growth in the experiment with OVCAR-3 ovarian is 115%; with HS 578T breast, 108%; in the experiment on NCI/ADR-RES ovarian it was 118%; in the experiment on T-47D breast, 92.1%; with BT-549 breast, 114%; with MDA-MB-435 melanoma, 104%. Further, the growth with SW-620 colon is 98.7%; with MCF7 breast, 95.2%; in the experiment with HCT-116 colon, 94.1%; in the experiment on KM12 colon it was 107%.
As to `Cc1ccc2c(c1)c(-c1nc(-c3c[nH]c4ncccc34)cs1)cn2C`, the growth is 72.7% in the experiment on RPMI-8226 leukemia; 104% in the experiment on OVCAR-8 ovarian; 68.6% in the experiment with OVCAR-5 ovarian; 102% in the experiment with SK-OV-3 ovarian; 99.2% in the experiment with IGROV1 ovarian; 139% in the experiment with OVCAR-3 ovarian. Moreover, the growth in the experiment on HS 578T breast was 109%; with NCI/ADR-RES ovarian it was 89.4%; with T-47D breast, 45.3%; in the experiment on BT-549 breast, 104%; in the experiment on MDA-MB-435 melanoma it was 96.5%; with SW-620 colon, 112%. Moreover, the growth in the experiment with MCF7 breast was 17.4%; with HCT-116 colon it was 85.1%; in the experiment on HCC-2998 colon, 80%; with KM12 colon, 57.8%.

These data come from PubChem BioAssay (NCI).
